From PubChem BioAssay AID1117319 (Southern Research Institute, 2015)
“And” between values parts separate entries of the source, which are not always exact repeats. Equal values may be shown once. About 1,500 (0.58%) of roughly 260,000 compounds were called active. Another 5% or so got no clear call; they are omitted.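 How the source made its calls: active means inhibition above a set limit at one or more doses, reproduced on every date tested; inconclusive means results disagree between test dates, or hit never tested in dose response; inactive means the rest.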 These entries were drawn from the full list. Results with a measured potency or affinity are listed apart.

These compounds were tested against Virion infectivity factor (Human immunodeficiency virus type 1 group M subtype B (isolate BH10)) + Virion infectivity factor (Human immunodeficiency virus type 1 group M subtype B (isolate BRU/LAI)) + Virion infectivity factor (Human immunodeficiency virus type 1 group M subtype B (isolate PCV12)) + Virion infectivity factor (Human immunodeficiency virus type 1 group M subtype B (isolate HXB2)) + DNA dC->dU-editing enzyme APOBEC-3G (Homo sapiens) (UniProt P69720+P69721+P69722+P69723+Q9HC16) (assay: HIV-1 Vif–A3G interaction blockers – biochemical, TR-FRET, GST-Vif 1-94, biotin-A3G peptide, dose response retest, primary screen (AID 1117319;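 further: Vif residues 1-94 fused to GST binding biotinylated APOBEC3G peptide 110-148; 0% = full assay without inhibitor and 100% = GST in place of GST-Vif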)). Conditions: TR-FRET GST-Vif / biotin-A3G peptide binding; active compounds read high.

inhibition, inactive:
CN(C)C(CNC(=O)c1ccccc1C(F)(F)F)c1ccco1 (stereo not given) 19%
CC(C)CCNC(=O)c1cccnc1Sc1ccccc1 -0.39%
Cc1ccc(C(C)C)cc1OCCCCN1CCCC1 -6.06%
Cc1ccc(S(=O)(=O)NC(=O)Nc2c(C)cccc2C)cc1 -2.09%
CCOC(=O)/C=C1\SCC(=O)N1CC(=O)NC(C)C 0.13%
CCOC(=O)/C=C1\SCC(=O)N1CC(=O)NC(C)c1ccccc1 (stereo not given) -4.1%
O=C(CSc1nc2ccccc2n1Cc1ccccc1)N/N=C/c1ccccc1C(=O)O -4.24%
C=CCC[C@H](Cc1ccc(F)cc1)C(=O)OC[C@@H](C)NC(=O)[C@H](CC=C)CC(=O)N(CCO)Cc1ccccc1 0.83%
COc1ccc(OC)c(Nc2nc(C3CC3)nc3c2nnn3Cc2ccccc2)c1 -2.66%
COc1ccc(OC)c(-c2csc(NC(=O)c3ccc(OCC4CCCO4)cc3)n2)c1 (stereo not given) 6.81%
C=CCNC(=O)C1COc2ccccc2O1 (stereo not given) -12.5%
O=C(NC(=S)N1CCCc2ccccc21)c1ccc(Br)cc1 -10.8%
O=C(NC(=S)N1CCCc2ccccc21)c1ccc(Cl)cc1 -35.9%
O=C(c1coc(=O)c(Br)c1)N1CCOCC1 24.5%
O=C(c1ccc(=O)[nH]c1)N1CCCc2ccccc21 0.97%
O=C(c1ccc(Br)cc1)N1CCCc2ccccc21 4.85%
O=C(c1ccccc1)N1CCCc2ccccc21 16.3%
COc1ccccc1N1CCN(C(=O)c2coc(=O)c(Br)c2)CC1 27.6%
O=C(c1cccc(Br)c1)N1CCCc2ccccc21 4.68%
CSC1=C(C#N)C(c2sccc2C)CC(=O)N1 (stereo not given) -3.4%
C[C@@H]1CCC[C@H](C)N1Cc1nc(Cc2ccccc2Cl)no1 -1.65%
Oc1cccc(/C=N/n2c(C3CCCCC3)n[nH]c2=S)c1 2.47%
CC(=O)c1c(C)[nH]c(C(=O)CSc2ccc(F)cc2)c1C 29.5%
CCOC(=O)N1CCN(C(=O)C2CCCCC2)CC1 -1.05%
CCOc1ccsc1C(=O)OC 5.88%
CC1(C)CC(=O)C(C=NCCO)=C(O)C1 -1.68%
O=C(CNC(=O)c1ccc(Cl)cc1)OCN1C(=O)c2ccccc2C1=O -9.8%
CCC(C)(C)n1nnnc1C(c1ccc2ncccc2c1)N1CCCCCC1 (stereo not given) 2.63%
CCC(C)(C)n1nnnc1C(c1ccc2ncccc2c1)N1CCN(c2nc3ccccc3s2)CC1 (stereo not given) -9.25% and 0.75%
CCOC(=O)C(=O)NC(C)c1ccccc1 (stereo not given) 1.23%
N#CC(C#N)=C1C(=O)N(CCN2CCOCC2)c2ccccc21 19.1%
COc1ccc(CCNCc2ccc(OCc3ccc(Cl)nc3)c(OC)c2)cc1OC 5.39%
COc1cc(CNCCc2ccccc2)ccc1OCc1ccc(Cl)nc1 2.97%
CCOc1cccc2sc(N(CCCN(C)C)C(=O)c3ccc(S(=O)(=O)N4CCCCCC4)cc3)nc12 -5.19%
O=C(Nc1ccc(NS(=O)(=O)c2ccccc2)cc1)c1ccccc1Cl 9.4%
CCc1ccccc1NC(=O)Nc1ccc2c(c1)OCO2 -3.87%
Cn1cccc1C(=O)NC(=O)COC(=O)CC12CC3CC(CC(C3)C1)C2 -0.55%
Cn1cccc1C(=O)NC(=O)COC(=O)C12CC3CC(CC(O)(C3)C1)C2 9.63%
COc1ccc(Br)cc1/C=N/NC(=O)c1cccnc1 4.05%
O=C(O)CN1C(=O)/C(=C/C=C/c2ccccc2)SC1=S 5.16%
O=C(O)CCN1C(=O)/C(=C\c2ccc(-c3nc4ccccc4s3)o2)SC1=S 32.3%
O=C(O)C(Cc1ccccc1)N1C(=O)/C(=C/c2cccs2)SC1=S (stereo not given) 24.3%
O=C(O)C(Cc1ccccc1)N1C(=O)/C(=C/c2ccccc2)SC1=S (stereo not given) -5.34%
O=C(O)CCN1C(=O)/C(=C/c2ccc(-c3nc4ccccc4s3)o2)SC1=S 1.36%
CCC(C(=O)O)N1C(=O)/C(=C/C(C)=C/c2ccccc2)SC1=S (stereo not given) -2.68%
CCOc1cc(C2NC(=O)NC(C)=C2C(=O)OCc2ccccc2)ccc1O (stereo not given) 0.18%
CCOC(=O)N1CCN(Cc2nc3c(c(=O)[nH]c(=O)n3C)n2Cc2ccccc2C)CC1 23.6%
O=C(CNC(=O)c1ccccc1)Nc1ccsc1C(=O)O -11.3%
COc1ccc(Cc2noc(CN3CCNC(=O)CC3)n2)cc1OC 3.31%
O=c1c2nnn(Cc3ccccc3)c2ncn1C/C=C/c1ccccc1 -0.52%
Nc1ccc2c3c(ccc([N+](=O)[O-])c13)CC2 -1.18%
CC(=O)c1ccc2c3c(ccc([N+](=O)[O-])c13)CC2 -4.85%
Cc1nnc(SCCn2c(N3CCCCC3)nc3c2c(=O)[nH]c(=O)n3C)s1 0.62%
CCOc1ccccc1CNC(=O)Cn1c(=O)oc2ccccc21 72.4%
COc1ccccc1CNC(=O)CCn1c(=O)oc2ccccc21 0.68%
O=C(Nc1ccccc1N1CCOCC1)c1ccc2c(c1)OCCO2 -3.74%
CC(OC(=O)/C=C/c1ccc2ccccc2n1)C(=O)N(C)c1ccccc1 (stereo not given) 1.44%
Cc1ccc(Cn2nnnc2CN2CCC(O)(c3ccccc3F)CC2)cc1 20%
CCCCCCCCS(=O)CCC(=O)O (stereo not given) 11.3%
CCCCCCCCCCCCC(=O)CCCCC(=O)O -6.1%
O=C1CC(N2CCN(c3ccc(C(=O)c4ccc(F)cc4)cc3)CC2)C(=O)N1 (stereo not given) 28.2%
CC(C)(C)NC(=O)c1sccc1C(=O)O 9.39%
Cc1ccc(C)n1-c1ccsc1C(=O)CC#N 22.9%
O=C(CNC(=O)c1cccc(Cl)c1)NCCCSc1ccccc1 -1.26%
Nc1nc(N)c2cc(Sc3ccc(Cl)cc3)ccc2n1 -22.4%
Cc1cc(-c2ccccc2)n(-c2ccccc2)n1 3.24%
Cc1cc(-c2ccco2)n(CC(=O)O)n1 5.45%
COc1ccc(NC(=S)NCCc2ccccc2)c(OC)c1 18.1%
COc1ccc(NC(=S)NCCc2c[nH]c3ccccc23)c(OC)c1 20.9%
COc1cc(OC)cc(C(=O)N2CCCC(c3nc(-c4ccc(C)o4)no3)C2)c1 (stereo not given) 32.4%
COc1cccc(CN2CC(C(=O)N(C)CCCC3CCCC3)CCC2=O)c1 (stereo not given) -1.28%
CCC(C)(C)n1nnnc1C(c1cc2cc(OC)ccc2[nH]c1=O)N1CCc2ccccc21 (stereo not given) 3.72% and -1.49%
Cc1ccc2[nH]c(=O)c(C(c3nnnn3C3CCCC3)N3CCCc4ccccc43)cc2c1 (stereo not given) 16.5%
O=c1cc(CSc2nnc(Nc3ccccc3F)s2)nc2sccn12 -10.7%
COc1ccccc1C(CNC(=O)c1ccc(OCc2c(C)noc2C)cc1)N1CCCC1 (stereo not given) 7.05%
COc1cc(C(=O)NCC(c2ccco2)N2CCCC2)ccc1OCc1ccccc1 (stereo not given) 3.67%
Cc1ccc(NC(=O)COC(=O)CN2CCSC2=O)cc1Cl 7.83%
Cc1ccc(/C=N/N=C/c2ccc(C)cc2)cc1 1.03%
Cc1ccc(/C=C2/CNC/C(=C/c3ccc(C)cc3)C2=O)cc1 4.14%
Cc1nc2ccccc2n1CCN1CCOCC1 -1%
COC(=O)c1nn(-c2ccc(Oc3ccccc3)cc2)c(=O)cc1O 2.63%
Nc1ccc(S(=O)(=O)N2CCOCCOCCOCCOCCOCC2)cc1 1.81%
C=C(C)C(=O)OCC(=O)NCc1ccccc1 -3.45%
Oc1ccc(/C=N/NC2=NCCCCC2)cc1 27.5%
Oc1ccccc1/C=N/NC1=NCCCCC1 -2.42%
O=C(O)c1cccc(S(=O)(=O)Nc2cccc(S(=O)(=O)N3CCCCCC3)c2)c1 4%
Cc1cccc(N(Cc2ccccc2F)S(C)(=O)=O)c1 22.4%
c1coc(C2=Nc3cccc4cccc(c34)N2)c1 8.06%
COc1ccc(C2=Nc3cccc4cccc(c34)N2)cc1 -2.87%
CC(C)C1=Nc2cccc3cccc(c23)N1 -3.35%
Fc1ccc(C2=Nc3cccc4cccc(c34)N2)cc1 -0.82%
CC(=C\c1ccccc1)/C=C1/SC(=S)N(CCCC(=O)O)C1=O 2.05%
CC(=C\c1ccccc1)/C=C1/SC(=S)N(CCC(=O)O)C1=O -2.12%
CC(=O)c1ccc(NC(=O)CCCN2C(=O)/C(=C/C(C)=C/c3ccccc3)SC2=S)cc1 4.61%
CC(=C\c1ccccc1)/C=C1/SC(=O)N(CCCC(=O)Nc2ccc(C(=O)O)cc2)C1=O 0.71%
CC1=C(C(=O)N(C)C)C(c2cccs2)NC(=O)N1 (stereo not given) 4.4%
O=C(CS(=O)(=O)c1ccc(F)cc1)N1CCN(c2ccccc2)CC1 -1.09%
c1ccc(Nc2ccccc2)cc1 -0.33%
Cc1ccc(Nc2ccccc2)cc1 6.07%
Cc1cc(NC(=O)CSc2nnc(C)n2-c2ccccc2)no1 1.46%
